Measured values as given in PubChem BioAssay AID687014 (The Scripps Research Institute Molecular Screening Center, 2013).
Among all 370,000 compounds or so, about 6,800 (1.8%) were called active. What follows is part of a selection rich in actives, with near analogues and random picks from the rest. Values without a mark were called inactive.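 Rule for the calls: active = activation above a cutoff set at the mean of all screened compounds plus 3 SD (cut at about 10% in these data); inactive = the rest.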

Each compound was assayed on Nuclear hormone receptor DAF-12 (Heterodera glycines), GAL4 fusion (assay: hgDAF-12 GAL4 fusion reporter activation – cell-based, luminescence, HEK293, UAS-luciferase, primary screen (AID 687014;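 note: 0% = DMSO wells and 100% = sodium butyrate wells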)). Conditions: HEK293 GAL4-hgDAF12 UAS-luciferase reporter, agonist luminescence; at 6.8 µM; hits give high values; normalized to butyrate control.
Work on `COC(=O)c1ccccc1-n1cc(COC(=O)NCCc2ccccc2)nn1` yielded an activation of 0.71%. `N#Cc1ccsc1NC(=O)CN1CCCCC1` was tested, and the activation was -0.08%. Work on `CN(C)C(CNC(=O)c1cc2ccccc2o1)c1ccccc1` (stereo unspecified) yielded an activation of 0.25%. Compound `FC(F)(F)c1cccc(-c2cc3ccccc3nc2N2CCCC2)c1` has an activation of -1.35%. `COC(=O)c1c(-c2ccc(OC)cc2)c2c(c3c4cc(OC)ccc4n(S(=O)(=O)c4ccc(F)cc4)c13)C(=O)N(C)C2` gave an activation of -2.44%. `CC(C)(C)C(c1nc2ccccc2[nH]1)n1c(Cc2csc3ccccc23)nc2ccccc21` (stereo unspecified) was tested, and the activation was 6.72%. `CCOCCCNC(=O)c1cc2c(=O)n3ccccc3nc2s1` showed an activation of 3.33%. `Cc1cc(NC(=O)c2ccco2)c(=O)n(Cc2c(F)cccc2Cl)c1` was tested, and the activation was -0.15%. For `Nc1ccc2nn(-c3ccc(Cl)cc3)nc2c1`, the activation was 18.1% (active). For `Cn1c(-c2ccc(C(=O)c3ccccc3)s2)nc2ccccc21`, the activation was 13.5% (active). `COc1ccc(C(=O)Nc2ccnn2C2CCN(Cc3ccncc3)CC2)cc1` was tested, and the activation was -1.76%. Work on `CC(NC(=O)COC(=O)c1ccc2ccccc2n1)c1ccccc1` (stereo unspecified) yielded an activation of 5.11%. For `COc1cc(OC)c(-n2cc(-c3ccc(Cl)cc3)[nH]c2=O)cc1Cl`, the activation was -2.27%. `CC1CCN(Cc2nc(-c3ccc(Cl)cc3)no2)CC1` showed an activation of 0.37%. With `O=C(Nc1ccc2oc(-c3ccccc3F)nc2c1)c1ccco1` the activation was 14.8% (active). `N#Cc1ccc(OCC(=O)Nc2nc(-c3ccccn3)cs2)cc1` was tested, and the activation was -6.22%. With `COc1ccc(Sc2ccc(NC(=O)c3cccc(Cl)c3)cc2C#N)cc1` the activation was 0.58%. `OC(c1ccccc1)(c1ccccc1)C1CCN(CCCOc2ccc(-c3ccsc3)cc2)CC1` gave an activation of -3.48%. `C=CCN(C(=O)[C@@H](CCCC)[C@@H](O)c1ccc(Cl)cc1)c1ccccc1` gave an activation of 1.69%. `Cc1ccc2nc(/C(C#N)=C\c3ccc(OC(=O)c4cccs4)cc3)[nH]c2c1` was tested, and the activation was 10.6% (active). `O=C(NC(=S)Nc1ccccc1C(=O)O)c1ccc(-c2ccc(Br)cc2)o1` showed an activation of -2.39%. In the case of `CCOC(=O)c1cn[nH]c1NC(=S)Nc1ccccc1`, the activation is reported as 15.5% (active). In the case of `C[C@H](C(=O)N(C)c1ccccc1)[C@@H](O)c1ccc2ccccc2c1`, the activation is reported as -1.62%. In the case of `COc1ccc(NC(=S)N2N=CCC2c2ccccc2)cc1` (stereo unspecified), the activation is reported as 16.5% (active). Work on `COc1cccc(CNC(=O)C2CCCN(c3nc4ccccc4o3)C2)c1OC` (stereo unspecified) yielded an activation of 1.01%. With `CC(C)(C)c1ccc(/C=C/C(=O)Nc2ncccn2)cc1` the activation was 16.6% (active). `Brc1ccc(COCCc2cn(Cc3ccccc3)c3ccccc23)cc1` showed an activation of 0.93%. With `Nc1[nH]c(C(=O)c2ccccc2)c(-c2ccncc2)c1C(=O)NCc1cccc2ccccc12` the activation was -0.47%. Compound `O=C(OC12CCCN(C1)/C(=C/c1ccccc1)C2)c1ccco1` (stereo unspecified) has an activation of -2.49%. Work on `Cc1ccc(N(CC(=O)Nc2cc(C)cc(C)c2)S(=O)(=O)c2cccc3nonc23)cc1` yielded an activation of 1%. `Cc1cc(=O)n2nc(N3CCCC(C(=O)N4CCN(C)CC4)C3)sc2n1` (stereo unspecified) was tested, and the activation was -0.62%. With `CCCN(CCC)C(=O)C1c2ccccc2Oc2ccccc21` the activation was -0.5%. Compound `O=C(CCS(=O)(=O)Cc1ccccc1F)NCCCN1CCCCC1` has an activation of 0.82%. With `Cc1ccc2nc(-c3ccc(CN4CCC(n5cc(-c6ccccc6)[nH]c5=O)CC4)cc3)c(-c3ccccc3)nc2c1` the activation was 0.94%. For `Cc1cccc(-n2c(O)c(C=Nc3ccccc3N)c(=O)[nH]c2=O)c1`, the activation was 14.9% (active). For `O=[N+]([O-])c1cc(S(=O)(=O)N2CCCC2)ccc1NN=C1CCCC1`, the activation was 15.3% (active). In the case of `CCOC(=O)c1c(S(=O)(=O)Nc2cccc(Cl)c2)c(C)n(C)c1C`, the activation is reported as -4.39%. With `COCCNC(=O)CSc1nc2sccc2c(=O)n1-c1ccccc1` the activation was -2.26%. Compound `COc1ccccc1NS(=O)(=O)c1ccc(C)c(C(=O)NNC(=O)c2csc(N3CCOCC3)n2)c1` has an activation of -0.05%. `CC(NCc1ccco1)C(=O)N1CCCCC1` (stereo unspecified) was tested, and the activation was 1.35%. Work on `CCCN(CCC)c1ccc(C(O)c2nnc(-c3ccccc3)o2)cc1` (stereo unspecified) yielded an activation of -0.77%. `O=C(NN=Cc1ccc2c(c1)CCC2)c1ccccc1O` was tested, and the activation was 14.7% (active). `Cc1ccccc1N1CC(c2nc3ccccc3[nH]2)CC1=O` (stereo unspecified) showed an activation of 0.19%. For `Clc1ccccc1-c1cc(COc2ccc3ccccc3c2)no1`, the activation was 0%. `COc1ccc(C(=O)Nc2ccc(F)cc2F)cc1` was tested, and the activation was 10.5% (active). In the case of `Cn1c(SCc2c(F)cccc2Cl)nnc1-c1cnccn1`, the activation is reported as 8.5%. Work on `CC(CCN1CCC(C(O)(c2ccccc2)c2ccccc2)CC1)Oc1ccc(Cl)cc1` (stereo unspecified) yielded an activation of -0.38%. Compound `O=C(Nc1ccccc1Cl)/C(Cl)=C(\Cl)S(=O)c1ccccc1` (stereo unspecified) has an activation of -20.1%. With `COCCNC(=O)Nc1ccc2nc(-c3ccco3)c(-c3ccco3)nc2c1` the activation was -6.29%. With `COc1ccc(Cn2cc(COC(=O)N(C)Cc3ccccc3)nn2)cc1` the activation was 2.67%. For `CC1CCN(C(=O)c2ccc3c(=O)n4c(nc3c2)CCCCC4)CC1`, the activation was 1.69%. In the case of `O=c1c2cc([N+](=O)[O-])ccc2nc2n1CCC2`, the activation is reported as -2.97%. Work on `O=C(OCc1cc(=O)n2ccsc2n1)C1(c2ccc(Cl)cc2)CC1` yielded an activation of -1.52%. `Cc1c(C(=O)Nc2ccccn2)oc2ccc(Br)cc12` was tested, and the activation was 11.2% (active). In the case of `COC(=O)[C@H](CC(C)C)NS(=O)(=O)c1c(F)cccc1F`, the activation is reported as -0.44%. With `CC(=O)c1ccc(N2Cc3ccccc3C2)cc1` the activation was 12.2% (active). In the case of `COc1ccc(OCc2cc(C(=O)N3CCCC3)no2)c2ccccc12`, the activation is reported as 7.54%. Compound `CCCCn1nc(C(=O)N2CCc3ccccc32)c2ccccc2c1=O` has an activation of -0.16%. `Cc1ccc(NC(=O)C2(N3CCC3=O)CCCCC2)cc1` gave an activation of -1.36%. With `CC(CO)N1CCS(=O)(=O)CC1` (stereo unspecified) the activation was 0.38%. `CCN(C(=O)CSc1ncnc2c1cnn2-c1ccccc1)C1CCS(=O)(=O)C1` (stereo unspecified) showed an activation of 1.12%. Compound `O=C(c1cccc(C(F)(F)F)c1)N1CC[C@H]2[C@H](CCCN2Cc2cc(F)cc(F)c2)C1` has an activation of 1.35%. `O=C(N/N=C\c1ccc(Br)cc1)c1ccc(Cn2cccn2)o1` was tested, and the activation was 10.5% (active). Work on `CCn1c(SCC(C)=O)nc2sc3c(c2c1=O)CCCC3` yielded an activation of -0.6%. In the case of `O=C(Cn1c(-c2cncs2)nc2ccccc21)NC1CCCC1`, the activation is reported as 0.16%. For `CCc1ccc(C(=O)NN=C2CCCCCC2)s1`, the activation was 3.37%. With `S=c1[nH]nc(/C=C/c2ccccc2)o1` the activation was 4.59%. With `CCOc1ccc(OCc2cccc(C(=O)N(CC)CC)c2)cc1` the activation was 15.3% (active). With `Cc1cccc(NC(=O)c2cc3c(C)nn(-c4ccccc4)c3s2)c1` the activation was 3.47%. `C[C@H](O)[C@@H]1C(=O)N2CCc3c([nH]c4c(-c5ccc6c(c5)OCO6)cccc34)[C@@H]2C[C@@H]1N(C)C(=O)c1ccco1` gave an activation of 2.82%. `CC[C@H](C)[C@H]1CNC(=O)C(=O)N1CC1CCN(CCc2ccc(OC)c(OC)c2)CC1` showed an activation of -1.21%. `COC(CNC(=O)[C@H](Cc1ccccc1)NC1(C(=O)NC2CCCCC2)CCCCC1)OC` gave an activation of 1.76%. `COc1ccc2c(C(C)c3ccc(N)cc3)cn(C)c2c1` (stereo unspecified) gave an activation of 0.29%. With `O=C(NCc1ccccc1)[C@H]1CCCN1C(=O)[C@H]1CCCN1C(=O)c1cc(F)cc(F)c1` the activation was -0.18%. Compound `O=C(c1ccncc1)N1CC[C@H]2[C@H](CCCN2Cc2ccc(F)cc2)C1` has an activation of 5.55%. Compound `Cc1cc(C)cc(NC(=O)N2CCC(N(C)CCC(C)C)CC2)c1` has an activation of 3.99%. With `CCN1C(=O)[C@@H]2[C@@H](c3ccc(-c4cccc(Cl)c4)cc3)N3CCC[C@@]3(C(=O)OC)[C@@H]2C1=O` the activation was -0.28%. `Cc1ccccc1CC1(CO)CCCN(C(=O)c2cc(-c3ccccc3)no2)C1` (stereo unspecified) showed an activation of -2.47%. Work on `COc1ccc2c(c1)CN1CN(CCc3ccccc3)S(=O)(=O)CC21` (stereo unspecified) yielded an activation of 0.93%. With `Cc1ccc(NC(=O)c2sccc2C)cc1[N+](=O)[O-]` the activation was 14.2% (active). Work on `OC(CCl)CCl` yielded an activation of 2.07%. In the case of `CCOC(=O)[C@]12CCCC=C1N(Cc1ccc(OC)cc1)C(=O)[C@@H]2CC(=O)N1CCOCC1`, the activation is reported as 0.99%. `CCC(c1nc2ccccc2[nH]1)n1c(=O)c(-c2cccs2)nc2ccccc21` (stereo unspecified) showed an activation of 1.53%. In the case of `Cc1cc(NC(=O)CSCC(=O)NC(C)c2ccccc2)no1` (stereo unspecified), the activation is reported as 2.82%. `CC(C)CNS(=O)(=O)CC1NCCc2ccccc21` (stereo unspecified) gave an activation of -0.34%. `Cc1ccc(CSc2nnc(SCC(=O)NN=Cc3cc(Br)ccc3F)s2)cc1` gave an activation of 6.25%.
